# Experimental data: PubChem BioAssay AID651958 (The Scripps Research Institute Molecular Screening Center, 2012)
# Values joined by “and” are separate entries in the source; they are usually repeats but may differ in a detail not shown here. Identical values can stand only once. The campaign covered roughly 370,000 compounds. About 2,000 (0.54%) were called active. Rule as the data show it: active = inhibition above about 30%; inactive = the rest. Shown is part of a subset that was picked to be rich in actives.
# System: Crimean-Congo hemorrhagic fever virus L polyprotein viral ovarian tumor (vOTU) protease domain
# Experiment: CCHFV vOTU protease inhibitors, primary screen, biochemical, Pep-AMC substrate, fluorescence (AID 651958); also: 0% = vehicle wells with enzyme and 100% = no enzyme wells
# Conditions: at 11.5 µM, active compounds read high
row,SMILES,inhibition
1,C[C@]12C=CC(=O)C=C1CC[C@@H]1[C@@H]2C(=O)C[C@@]2(C)[C@H]1CC[C@]2(O)C(=O)CO,0.7% (inactive) and 3.02% (inactive)
2,CN(C)c1ccc(N/C=C/C(=O)C(F)(F)F)cc1,65% (active)
3,Cc1noc(C)c1C(=O)OCC(=O)N1CCN(S(=O)(=O)c2ccc3ccccc3c2)CC1,4.27% (inactive)
4,COc1ccc(S(=O)(=O)NC(C)C(=O)N2CCCCCC2)cc1 (stereo not given),-2.68% (inactive)
5,COc1ccc(CCC(C)N2CCc3ccccc3C2)cc1 (stereo not given),2.02% (inactive)
6,COc1cc(CN2CCCN(C)CC2)c([N+](=O)[O-])cc1OC,-3.03% (inactive)
7,CCOC(=O)NN1C(=O)c2ccccc2NC1c1ccccc1O (stereo not given),-25.4% (inactive)
8,COc1cccc(NC(=O)CS(=O)(=O)c2cn(CC(=O)N3CCOCC3)c3ccccc23)c1,6.34% (inactive)
9,CCOC(=O)c1ccc(NC(=O)c2nc[nH]c2C(=O)N[C@@H](CCCCNC(=O)OC(C)(C)C)C(=O)OC(C)(C)C)cc1,29.6% (active)
10,CN1CCN(c2ccncc2S(=O)(=O)N2CCCC2)CC1,-8.15% (inactive)
11,Cc1cccc(OP(=O)(Oc2cccc(C)c2)OC(c2ccccc2)C(F)(F)F)c1 (stereo not given),2.83% (inactive)
12,O=C(NCc1ccc(F)cc1)c1cc(C2CCCCN2C(=O)c2cccs2)on1 (stereo not given),-3.47% (inactive)
13,COc1ccc(CN(Cc2ccco2)S(=O)(=O)c2ccc(S(=O)(=O)N3CCCC3)cc2)cc1,-4.58% (inactive)
14,COC(=O)c1ccccc1N=Nc1c(C)[nH][nH]c1=O,-9.29% (inactive)
15,CC(C)(C)c1ccc(S(=O)(=O)NCC2CCN(C(=O)C(=O)c3cc4ccccc4o3)CC2)cc1,41.9% (active)
16,CC(C)NS(=O)(=O)c1ccc(NC(=O)C2CCCCC2)cc1,-0.67% (inactive)
17,O=C(OC(C(=O)NC1CCCC1)c1ccc(F)cc1)c1ccno1 (stereo not given),-21.1% (inactive)
18,CN(Cc1c(F)cccc1Cl)C(=O)COC(=O)Cn1cnc2ccccc2c1=O,-6.54% (inactive)
19,FC(F)(F)c1cc(C(F)(F)F)c2ccc(N3CCN(c4ccccc4)CC3)nc2n1,-0.35% (inactive)
20,CN1CCN(Cc2nc3cc(NC(=O)COc4ccc([N+](=O)[O-])cc4)ccc3n2C)CC1,33.6% (active)
21,COc1ccc(CN2C(=O)C(CC(=O)NCc3cccc4ccccc34)CC(C(=O)N3CCOCC3)=C2C)cc1 (stereo not given),7.84% (inactive)
22,O=C(COC(=O)Cc1c[nH]c2ccccc12)NCCc1ccccc1,-6.33% (inactive)
23,COc1cc(NC(=S)N2CCCC(C)C2)c(OC)cc1Cl (stereo not given),7.18% (inactive)
24,O=C(NC1CCN(C(=S)NCc2ccco2)CC1)c1ccc(F)cc1,13.2% (inactive)
25,COCCNC(=O)Nc1ccc2nc(-c3ccco3)c(-c3ccco3)nc2c1,36% (active)
26,CC(C(=O)N=Nc1c(O)n(C)c2ccc(Br)cc12)n1cnc2ccccc2c1=O (stereo not given),-4.46% (inactive)
27,CC(=O)NS(=O)(=O)c1ccccc1,-12.3% (inactive)
28,Cc1cc(C)c2c(=O)[nH]c(SCC(=O)Nc3ccc(Br)cc3)nc2n1,36% (active)

row,SMILES,inhibition
1,CC(C)[C@H](NC(=O)N1c2ccccc2NC(=O)[C@@H]1C(C)C)C(=O)N[C@H](C(=O)O)c1ccccc1,-2.64% (inactive)
2,Cc1cccc(C)c1NC(=O)CNC(=O)Cc1ccc(Br)cc1,-10.5% (inactive)
3,O=C(COC(=O)c1ccc([N+](=O)[O-])o1)NC12CC3CC(CC(C3)C1)C2,13.9% (inactive)
4,Clc1ccc(C(Cn2ccnc2)OCc2ccsc2Cl)c(Cl)c1 (stereo not given),9.88% (inactive)
5,Cc1ccc(S(=O)(=O)/N=S(\C)C(C)C)cc1 (stereo not given),-11.6% (inactive)
6,CCCc1ccc(C(=O)COC(=O)CN2C(=O)NC3(CCCCC3C)C2=O)cc1 (stereo not given),16.5% (inactive)
7,CCN(CC(=O)Nc1c(F)cccc1F)C(=O)c1cnc(C)cn1,32.8% (active)
8,Cc1ccc(N(CCC(=O)O)S(=O)(=O)c2cccc(C(F)(F)F)c2)cc1,-2.86% (inactive)
9,CC1=NN(c2ccc(Cl)c(C(=O)O)c2)C(=O)/C1=C/c1ccc(-c2ccccc2[N+](=O)[O-])o1,32.7% (active)
10,Cc1nc(N)nc(SCc2ccc([N+](=O)[O-])cc2)c1N,-13.9% (inactive)
11,COC(=O)C1=C(Nc2ccc(C)cc2)C=C(C)C(C(=O)OC)C1c1ccc(F)cc1 (stereo not given),15.8% (inactive)
12,Cc1ccc(CN2CCCCC(NC(=O)C3CCCCC3)C2=O)cc1 (stereo not given),6.33% (inactive)
13,CSc1ccccc1NC(=O)CN(C)CC(=O)Nc1cccc(Br)c1,0.92% (inactive)
14,O=C1Cc2ccccc2Sc2ccc(Cl)cc21,7.8% (inactive)
15,CC1(C)S[C@@H]2[C@H](NC(=O)COc3ccccc3)C(=O)N2C1C(=O)OCc1ccccc1 (stereo not given in full),3.3% (inactive)
16,N#CC1=C(N)Oc2c(c(=O)oc3ccccc23)C1c1ccccc1OC(=O)c1cccs1 (stereo not given),2.95% (inactive)
17,CC(C)c1ccc(NC(=O)COC(=O)c2ccc(CN3CCCC3=O)cc2)cc1,3.69% (inactive)
18,O=C(CSc1nnc(COc2ccccc2)n1Cc1ccco1)c1ccc2ccccc2c1,7.39% (inactive)
19,O=C(c1ccc(F)cc1)N1CCC(C(=O)N2CCN(S(=O)(=O)c3ccccc3Br)CC2)CC1,-5.29% (inactive)
20,COc1cccc(NC(=O)C(=O)c2cn(CC(=O)N3CCOCC3)c3ccccc23)c1,40.2% (active)
21,CCCCCC(=O)N1C[C@H](O)[C@@H](n2cc(COC(=O)c3ccccc3)nn2)C[C@@H]1c1ccc(C)cc1,30.5% (active)
22,CC(C)Oc1ccc(CN2CCC2(C)C(=O)NCc2ccc(C(F)(F)F)cc2)cc1 (stereo not given),35.6% (active)
23,COc1ccccc1C(=O)NCCC(=O)NN1C(=O)NC2(CCCCC2)C1=O,-3.82% (inactive)
24,COc1ccc(CN2C(CC(=O)Nc3cccnc3)c3ccc(C(F)(F)F)cc3S2(=O)=O)cc1 (stereo not given),1.05% (inactive)
25,O=C(N/N=C/c1ccc(O)c(O)c1)C1c2ccccc2Oc2ccccc21,4.82% (inactive)
26,CCOC(=O)N1CCC(C(N)=O)CC1,8.61% (inactive)
27,Cc1ccc(C)c(NS(=O)(=O)c2ccc(OCC(=O)NCc3cccnc3)cc2)c1,7.43% (inactive)
